# Measurements: article PMC12136788
# Positions count from the first letter of the chain named. The full ranking holds about 5,800 sequences; the median of “enrichment r” is about 0.68, and the highest 2% start at about 11. The entries come from a sample that favours the highest values as a whole.
# T1: UNK ZnF1-6 (called full-length) (human, UniProt Q9C0B0 30-357)
# T1 sequence: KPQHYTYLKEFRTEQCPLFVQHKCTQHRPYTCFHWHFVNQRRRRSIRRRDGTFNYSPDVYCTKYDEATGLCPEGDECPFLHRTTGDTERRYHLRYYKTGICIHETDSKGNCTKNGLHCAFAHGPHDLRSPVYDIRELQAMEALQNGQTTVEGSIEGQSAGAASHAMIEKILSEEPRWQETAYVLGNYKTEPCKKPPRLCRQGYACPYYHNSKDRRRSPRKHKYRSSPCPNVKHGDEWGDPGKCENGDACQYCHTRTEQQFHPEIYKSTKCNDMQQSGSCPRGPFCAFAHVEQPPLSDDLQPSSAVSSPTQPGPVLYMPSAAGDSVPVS
# B1: ENSG00000070961:be:win_4601|3pUTR|ENSG00000070961|bound_else_gene|NA|bound_elsewhere_windowed (ssRNA)
# RNA: GGGAGUUCUACAGUCCGACGAUCUCAGACUAUCAAACUACAAGAGAACCUUAGUCUUUUUUGUUUUUGUCUAAACAUGUUAGUUUAGUGAUGUCUUGGUGAACUGUGAGUGAACUGUAUUGAUUUUUCUAAUCUUUAGAGACCCAACAGAGGAUUGAGCAUCA
# B2: ENSG00000157823:stop:overlap|stop_codon|ENSG00000157823|stop_codon|NA|stop_codon (ssRNA)
# RNA: GGGAGUUCUACAGUCCGACGAUCUCCGCUUCUACCAGCGUUUCAAGAAAUUCAACAGCAGAUUGUUCGAGAGACUUUCCAUCUAGUCCUCAAGCGGGAUGACAACAUCUGUAACUUCUUGGAGGGUGGAAGUUUGAUUGGUGGCAACAGAGGAUUGAGCAUCA
# B3: chr13:42321371:42321394:+|3pUTR|ENSG00000023516|msi1_unk|FALSE|overlapping (ssRNA)
# RNA: GGGAGUUCUACAGUCCGACGAUCUUCUGUUUAUGGUGUAAUCAUUCUGAGGUGAGGCUUUUCUUAUUUCCUUUGCAUUUUGCUAGAGCUGUGCUGAGUUCAGCAUUUGCUUAUUUAACCACUACAUAAUGACAGACCAGUUAUCAACAGAGGAUUGAGCAUCA
# B4: chr17:29548703:29548809:+|3pUTR|ENSG00000160551|unk|FALSE|bound_elsewhere (ssRNA)
# RNA: GGGAGUUCUACAGUCCGACGAUCAGCACUUGUGAGUGAAAAAUCAUGUAAUUAUCUGUAAAUAUGUAGCUAACAAAUUGACCUAGUUUCUGUAUUUUUUUGUUUUUGUACUAAAGUUUAUAGGUCUGUGCCAGCUAGAGAGAACAACAGAGGAUUGAGCAUCA
# B5: chr7:157269180:157269282:+|3pUTR|ENSG00000009335|unk|FALSE|unique (ssRNA)
# RNA: GGGAGUUCUACAGUCCGACGAUCAUUUUAGGUUGUUUUAUGUUGAAUGUUCUAUAUCUUAUUAGUUAAUUUGUAUAUUUUAUUAGUAUUUUGGAAAUAGCAUAUCUGAGACUGAAGAGAAAUUGACAAUUCACUUAUUUGUGGCAACAGAGGAUUGAGCAUCA
# B6: chr8:23844609:23844711:-|3pUTR|ENSG00000159167|msi1|FALSE|unique (ssRNA)
# RNA: GGGAGUUCUACAGUCCGACGAUCUUUAGGGGUGUUGACACACCAGUUUUGAGUGUACUGUGCCUGGUUUGAUUUUUUUAAAGUAGUUCCUAUUUUCUAUCCCCCUUAAAGAAAAUUGCAUGAAACUAGGCUUCUGUAAUCAAUCAACAGAGGAUUGAGCAUCA
# B7: chr2:65312585:65312700:-|3pUTR|ENSG00000198369|unk|FALSE|unique (ssRNA)
# RNA: GGGAGUUCUACAGUCCGACGAUCUGGACCAGGGCUAGAAUGGGGAUUUCAGGUUUCUAUGAGCCUCCCCAUUACCCCUAAAGUAGAACAUUUUUUAAAUUGUGUUGCCACCACUUCUAAAAAUUUAGCAAUAUUAGAAUAGGACAACAGAGGAUUGAGCAUCA
# B8: chrX:135156539:135157311:-|three_prime_utr|ENSG00000169551|control|control|control (ssRNA)
# RNA: GGGAGUUCUACAGUCCGACGAUCUUUAUUCUGUUUAUCUUUCCUUUUAUGAGCAGUAAAGGGGCUGGUUUAACUUAAAAGGUUAGCUUAGUAAGCCUAAAUAGUAUUUUAUAUAUGACUUUUCUGGCAAAUCUAAUUGAGACACAACAGAGGAUUGAGCAUCA
# B9: chr15:67202635:67202736:-|3pUTR|ENSG00000103591|msi1|FALSE|unique (ssRNA)
# RNA: GGGAGUUCUACAGUCCGACGAUCUGCCAAAAUUGCCCUUAUCAUGUUGGCUGCCUGACUUGUUUAUAGGGUCCCCUUAAUUUUAGUUUUUAGUAGGAGGUUAAGGAGAAAUCUUUUUUUUCCUCAGUAUAUUGUAAGAGAGUGCAACAGAGGAUUGAGCAUCA
# B10: chr1:68475836:68475940:-|3pUTR|ENSG00000024526|unk|total|mutant (ssRNA)
# RNA: GGGAGUUCUACAGUCCGACGAUCAUGCCCAGGGCCUAACUUACACUAAUUAAAUCUGAAUUUUGGGGAUGUUGUACCGGGAUCCGUAUUUUUUUUAAUCCCGGUGAUUCCAAUAUUCAGCCAACUGUGAGAAUCAAUGGCCUACAACAGAGGAUUGAGCAUCA
# B11: chr1:68475836:68475940:-|3pUTR|ENSG00000024526|unk|FALSE|unique (ssRNA)
# RNA: B10 RNA with C76U, C77A, C83U, C84A, C100U, C101A
# B12: chr7:7573188:7573293:+|CDS|ENSG00000164654|unk|total|mutant (ssRNA)
# RNA: GGGAGUUCUACAGUCCGACGAUCCCAUAUUUCCACGAUCGUGUUGCUUCCUUCUAUGAAGGUCAGGUUGCAAUAUGGGAUCUCCGAAAAUUUGAGAAGCCAGUUUUGACAUUGACUGAGCAACCAAAACCCUUAACAAAAGUACAACAGAGGAUUGAGCAUCA
# B13: chr18:2804133:2804242:+|3pUTR|ENSG00000101596|unk|FALSE|unique (ssRNA)
# RNA: GGGAGUUCUACAGUCCGACGAUCGGUUAAAGAGAAAUGACUUUUUAGGAACUAGACUUGAACGUAUAAUUAAUAUGUGGAACUAGUUUGCUUUUAUAAUUCAUUGUAUCAAGAAGGAGUCAUGUUUUAAAUCCAAGGCAUUGACAACAGAGGAUUGAGCAUCA
# B14: chr19:34469546:34469571:+|3pUTR|ENSG00000126261|msi1_unk|FALSE|overlapping (ssRNA)
# RNA: GGGAGUUCUACAGUCCGACGAUCGUUGCCUUUUUAAUGUAAAUACCCGUAGGUAUCAUUAAUAGUUUCAAAAUAUUGUGGUUUAGUAAAGUUGAUACCUGGUUAUAAAUAUUAUGCCUUUAUUUUUGGCUAGAAGAAGAAUUACAACAGAGGAUUGAGCAUCA
# B15: chr7:157269180:157269282:+|3pUTR|ENSG00000009335|unk|total|mutant (ssRNA)
# RNA: B5 RNA with U28C, A29C, U62C, A63C, U83C, A84C, U97C, A98C
# Target: T1, UNK ZnF1-6 (called full-length)
# Assay: nsRBNS (natural sequence RNA bind-n-seq); RBNS binding buffer (assumed for nsRBNS): 25 mM Tris pH 7.5, 150 mM KCl, 3 mM MgCl2, 0.01% Triton X-100, 500 ug/ml BSA, 20 U/ml SUPERase-In, 4 C; UNK is unkempt and MSI1 is Musashi-1; names of the RNAs are library labels; protein concentration not given here; high values mean tight binding
row,Binder,binding signal [enrichment R]
1,B1,2.66
2,B2,0.633
3,B3,0.605
4,B4,6.33
5,B5,19.7
6,B6,0.924
7,B7,13.9
8,B8,1.68
9,B9,15.9
10,B10,0.698
11,B11,11.6
12,B12,0.291
13,B13,0.789
14,B14,9.94
15,B15,0.843
